# Screens: PubChem BioAssay, National Center for Advancing Translational Sciences (NCATS)
# POLB inh – DNA polymerase beta (human) inhibition; Pol beta primer extension/strand displacement, fluorescence kinetic; Potency, µM (series often up to 114 µM), without a hit: at the top dose activity change, negative = inhibition, most hits filed as inhibitors; 340,000 compounds, 1.3% hits; AID 485314; note: % is set by controls: 0 for no effect and ±100 for the full control effect
#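 Kinetic readout of DNA synthesis with strand displacement by Pol beta. Compound and 10 nM enzyme sit 15 min at room temperature; 50 nM substrate starts the reaction, read immediately and at 10 min.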
# WRN inhibitor – inhibitors of human WRN helicase. Q14191. WRN helicase unwinding, fluorescent forked duplex, kinetic. Potency, µM (highest dose often 114 µM), for the others: top-dose activity change, negative = inhibition, actives largely listed as inhibitors. 360,000 compounds, 0.46% hits; note: % is set by controls: 0 for no effect and ±100 for the full control effect; nearly all actives have a fitted effect of over 55% in size
#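 Screening of the MLSMR collection measured strand separation of a quenched forked DNA duplex (100 nM) by 20 nM WRN with 2 mM ATP, all final. Compounds were preincubated with enzyme 15 min at room temperature.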
# FEN1 inhibitor – inhibitors of human flap endonuclease 1; P39748; Recombinant FEN1 flap cleavage, fluorescence, 15 min; Potency, µM (doses to about 114 µM), for the others: top-dose activity change, negative = inhibition, hits mostly inhibitors; 390,000 compounds, 0.35% hits; AID 588795; note: % is set by controls: 0 for no effect and ±100 for the full control effect; nearly all actives have a fitted effect of over 65% in size
#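 Quantitative HTS format: each compound was titrated, incubated with 10 nM nuclease for 15 min at room temperature, then challenged with flap substrate at 50 nM final. Signal change over 15 min gave concentration–effect curves.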
# Pol iota inh – inhibitors of human DNA polymerase iota; Q9UNA4; Pol iota fluorescent replication assay, 10 min; 390,000 compounds, 1% hits; Potency, µM (top dose mostly 115 µM), inactives show top-dose activity, negative = inhibition, actives largely listed as inhibitors; AID 588590
#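 Fluorescent replication assay read twice, at 0 min and 10 min after adding 50 nM (final) substrate. Enzyme (10 nM) and compounds were first incubated 15 min at room temperature; enzyme-free buffer wells were negative controls.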
# Pol eta inh-1 – DNA polymerase eta (human) inhibition | Q9Y253 | recombinant Pol eta, fluorescent DNA replication assay | Potency, µM (titrated, usually from 114 µM), inactives show at the highest dose activity change, negative = inhibition, most hits filed as inhibitors | 390,000 compounds, 1.2% hits | AID 588591; note: % is set by controls: 0 for no effect and ±100 for the full control effect
#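 Pol eta at 10 nM preincubated with compounds 15 min at room temperature; reaction started with fluorescent substrate (50 nM final) and read kinetically at 0 and 10 min.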
# Pol kappa inh-1 – blocks human DNA polymerase kappa activity | Q9UBT6 | purified Pol kappa, fluorescent DNA synthesis assay, 10 min | Potency, µM (highest dose often 107 µM), inactives show top-dose activity, negative = inhibition, actives largely listed as inhibitors | 400,000 compounds, 0.53% hits; note: % is set by controls: 0 for no effect and ±100 for the full control effect
#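 Kinetic fluorescence screen: compound preincubated 15 min RT with 10 nM enzyme; 50 nM substrate (final) initiates; reads at 0/10 min.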
# TbPGK inh – TbPGK inhibition, hit validation; AID 686980; 500 compounds, 79% hits; TbPGK coupled GAPDH assay, Kinase-Glo luminescence; shares compounds with Pol kappa inh-1; Potency, µM (series often up to 57.5 µM), for inactives: at the top dose activity change, negative = inhibition, hits mostly inhibitors; note: % is set by controls: 0 for no effect and ±100 for the full control effect; nearly all actives have a fitted effect of over 65% in size
# Pol iota confirm – Inhibitors of human DNA polymerase iota, confirmation; shares compounds with Pol kappa inh-1; Pol iota primer extension, TAMRA/BHQ fluorescence; Potency, µM, usual class: inhibitors; 1,500 compounds, 77% hits; AID 720496
# Pol kappa inh-2 – Pol kappa (human) inhibition, cherry-pick confirmation | shares compounds with Pol eta inh-1 | purified Pol-kappa, fluorescent strand-displacement substrate | Potency, µM, actives largely listed as inhibitors | 920 compounds, 76% hits
# Pol eta inh-2 – confirmation of human DNA polymerase eta inhibitors; shares compounds with Pol eta inh-1; 2,600 compounds, 64% hits; AID 720502; Pol eta primer extension, TAMRA/BHQ fluorescence, 10 min; Potency, µM, usual class: inhibitors
# An asterisk follows results filed as active; ? = inconclusive; . = no result given; [ ] = dose if it differs, or a comment. Sampled rows, rich in hits. Any-hit rate of the full collection: about 2.4%. Calls come from the whole dose curve; as a rule, active = well fitted curve in the direction sought with a large enough effect; inconclusive = small, poorly fitted or top-dose-only effect, or another doubt; inactive = no such curve, though single readings can be large; an effect the other way counts as inactive or inconclusive. Potency is the fitted concentration of half-maximal effect.
SMILES,POLB inh,WRN inhibitor,FEN1 inhibitor,Pol iota inh,Pol eta inh-1,Pol kappa inh-1,Pol iota confirm,Pol eta inh-2,others
Cc1nnc(N2C(=O)c3oc4ccccc4c(=O)c3C2c2ccco2)s1 (stereo unspecified),20µM*,?,-26%,?,?,?,?,?,
COc1ccc(C(=O)NCCn2cc(SCC(=O)Nc3ccc(C)cc3)c3ccccc32)cc1,-1%,.,7%,-24%,-5%,-11%[60.1 µM],.,.,
Cc1nc2cnc(N3CCOCC3)nc2n(CCc2ccccc2)c1=O,.,.,.,.,.,1%[60.1 µM],.,.,
COc1ccccc1NC(=O)C1=C(C)Nc2ncnn2C1c1ccc[nH]1 (stereo unspecified),16µM*,.,?,79µM*,32µM*,5%[60.1 µM],60*,60*,
Cc1ccc(NC(=O)CN2C(=O)S/C(=C/c3ccc(O)c([N+](=O)[O-])c3)C2=O)cc1C,89µM*,79µM*,?,20µM*,45µM*,50µM*,34*,?,Pol kappa inh-2=60*
O=C1NC(=O)C(Cc2ccc(OCCN3COc4ccccc4C3=O)cc2)S1 (stereo unspecified),.,.,.,.,.,-8%[12 µM],.,.,
O=S(=O)(Nc1cc(Br)cc2cccnc12)c1cccc2ccccc12,.,.,-8%,23%,.,0%,.,.,
CCOc1ccc2nc(N3CCCC(C(=O)Nc4ccccc4CC)C3)sc2c1 (stereo unspecified),2%,.,-2%,32%,-13%,0%,.,.,
CCCCN(C(=O)c1cccc(-n2cccc2)c1)c1c(N)n(CCC)c(=O)[nH]c1=O,.,56µM*,-2%,14µM*,16µM*,?,30*,38*,
Cc1cncn1CCc1nc2c3ccccc3nc(SCC(=O)Nc3ccc(F)cc3)n2n1,-11%,.,20%,33%,-20%,-4%[60.1 µM],.,.,TbPGK inh=-14%
O=C(COc1ncnc2ccccc12)N1CCN(C(=O)c2ccco2)CC1,-1%,11%,1%,7%,-13%,-3%,.,.,
O=c1c2ccccc2nc2ccc(NCc3ccco3)nn12,?,?,-21%,?,?,-37%,.,?,
O=C(COC(=O)/C=C/c1cccc(F)c1)Nc1ncccn1,-27%,-30%,-4%,50µM*,28µM*,?,42*,48*,
CC[C@H](C)[C@H](NC(=O)[C@H](N)Cc1ccc(O)cc1)C(=O)N[C@@H](CC(N)=O)C(=O)N[C@@H](CC(C)C)C(=O)N[C@H](C(=O)N[C@@H](C(=O)N[C@@H](CCCN=C(N)N)C(=O)N[C@@H](CCC(N)=O)C(=O)N[C@@H](CCCN=C(N)N)C(=O)N[C@H](Cc1ccc(O)cc1)C(N)=O)[C@@H](C)O)[C@@H](C)CC,.,.,.,.,.,7%[60.1 µM],.,.,
CN(C)c1ccc(/C=C2\SC(=S)N(Nc3ncc(C(F)(F)F)cc3Cl)C2=O)cc1,-1%,50µM*,?,11µM*,45µM*,18µM*,21*,19*,
Nc1ccc(S(=O)(=O)Nc2nccs2)cc1N=Nc1ccccc1[N+](=O)[O-],.,25µM*,50µM*,7.1µM*,3.2µM*,28µM*,75*,19*,Pol kappa inh-2=?
COc1ccc(/C=N/Nc2ncc(Br)cn2)c(OC)c1,4.5µM*,?,?,-4%,28µM*,5%,42*,.,Pol kappa inh-2=15*
CN(C)c1ccc(-c2ccc(CCO)cc2)cc1,.,.,-7%,?,.,-42%,.,.,
